PubChem BioAssay AID1159580 (chemical genetic matrix, 2015)
Among all 5,500 compounds or so, about 2,000 (36%) were called active. Inconclusive results (about 18%) are left out. Cut-off read from the data, not from the text of the source: active = normalized growth mostly below about 0.91 (no sharp cut-off); inconclusive = no clear call, values can overlap the other calls; inactive = mostly above about 0.92. The list shows a part of the results.

Assay: chemical genetic growth profiling, strain panel (AID 1159580);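 note: tested at 20 µM; growth read once vehicle control cultures reached saturation at 30 °C; 1 = growth at the plate median or of vehicle wells; lower values mean less growth of the strain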
Settings: growth OD

Measured: normalized growth

CCCCC1=NC2(CCCC2)C(=O)N1Cc1ccc(-c2ccccc2-c2nn[nH]n2)cc1
inactive: S. cerevisiae deletion strains, locus YKL009W, strain mrt4, active compounds read low 0.952 | S. cerevisiae deletion strains, locus YKL068W, active compounds read low 0.98 | S. cerevisiae deletion strains, locus YKL085W, strain MDH1 (second series), active compounds read low 0.986 | S. cerevisiae deletion strains, locus YKL085W, strain MDH1, active compounds read low 0.986 | S. cerevisiae deletion strains, locus YKL160W, strain elf1, active compounds read low 1.01 | S. cerevisiae deletion strains, locus YKL190W, strain CNB1, active compounds read low 0.986 | S. cerevisiae deletion strains, locus YKR001C, strain vps1, active compounds read low 0.996 | S. cerevisiae deletion strains, locus YKR026C, strain gcn3, active compounds read low 1.01 | S. cerevisiae deletion strains, locus YKR091W, strain srl3, active compounds read low 1.02 | S. cerevisiae deletion strains, locus YLL001W, strain dnm1, active compounds read low 1.01 | S. cerevisiae deletion strains, locus YLL026W, active compounds read low 1.02 | S. cerevisiae deletion strains, locus YLL041C, strain sdh2, active compounds read low 1.01 | S. cerevisiae deletion strains, locus YLR027C, strain aat2, active compounds read low 0.999 | S. cerevisiae deletion strains, locus YLR039C, strain RIC1, active compounds read low 0.969 | S. cerevisiae deletion strains, locus YLR058C, strain SHM2, active compounds read low 0.964 | S. cerevisiae deletion strains, locus YLR102C, strain apc9, active compounds read low 0.981 | S. cerevisiae deletion strains, locus YLR113W, strain HOG1, active compounds read low 1.02 | S. cerevisiae deletion strains, locus YLR221C, strain rsa3, active compounds read low 1.01 | S. cerevisiae deletion strains, locus YLR258W, strain gsy2, active compounds read low 1.02 | S. cerevisiae deletion strains, locus YLR262C, strain YPT6 (second series), active compounds read low 1.04 | S. cerevisiae deletion strains, locus YLR262C, strain YPT6, active compounds read low 0.947 | S. cerevisiae deletion strains, locus YLR268W, strain sec22, active compounds read low 1.09 | S. cerevisiae deletion strains, locus YLR320W, strain mms22, active compounds read low 1.02 | S. cerevisiae deletion strains, locus YLR330W, strain CHS5, active compounds read low 0.987 | S. cerevisiae deletion strains, locus YLR342W, strain FKS1 (second series), active compounds read low 0.96 | S. cerevisiae deletion strains, locus YLR342W, strain FKS1, active compounds read low 1.02 | S. cerevisiae deletion strains, locus YLR357W, strain rsc2, active compounds read low 1.01 | S. cerevisiae deletion strains, locus YLR370C, strain arc18, active compounds read low 1.01 | S. cerevisiae deletion strains, locus YLR371W, strain rom2, active compounds read low 0.972 | S. cerevisiae deletion strains, locus YLR384C, strain iki3, active compounds read low 1 | S. cerevisiae deletion strains, locus YLR418C, strain cdc73, active compounds read low 0.993 | S. cerevisiae deletion strains, locus YML016C, strain PPZ1, active compounds read low 0.984 | S. cerevisiae deletion strains, locus YML032C, strain rad52, active compounds read low 1.02 | S. cerevisiae deletion strains, locus YML120C, strain ndi1, active compounds read low 0.997 | S. cerevisiae deletion strains, locus YML124C, strain tub3, active compounds read low 0.977 | S. cerevisiae deletion strains, locus YMR058W, strain fet3, active compounds read low 1 | S. cerevisiae deletion strains, locus YMR078C, strain ctf18, active compounds read low 0.991 | S. cerevisiae deletion strains, locus YMR125W, strain sto1, active compounds read low 1.01 | S. cerevisiae deletion strains, locus YMR129W, active compounds read low 1.01 | S. cerevisiae deletion strains, locus YMR205C, strain PFK2, active compounds read low 1.03 | S. cerevisiae deletion strains, locus YMR223W, strain ubp8, active compounds read low 0.957 | S. cerevisiae deletion strains, locus YMR231W, strain pep5, active compounds read low 1.02 | S. cerevisiae deletion strains, locus YMR263W, strain SAP30, active compounds read low 0.998 | S. cerevisiae deletion strains, locus YMR307W, strain GAS1, active compounds read low 0.964 | S. cerevisiae deletion strains, locus YNL067W, strain RPL9B, active compounds read low 1.04 | S. cerevisiae deletion strains, locus YNL071W, strain lat1, active compounds read low 1 | S. cerevisiae deletion strains, locus YNL128W, strain TEP1, active compounds read low 0.968 | S. cerevisiae deletion strains, locus YNL153C, strain GIM3, active compounds read low 1.03 | S. cerevisiae deletion strains, locus YNL183C, strain NPR1, active compounds read low 0.966 | S. cerevisiae deletion strains, locus YNL209W, strain ssb2, active compounds read low 1.01 | S. cerevisiae deletion strains, locus YNL233W, strain BNI4, active compounds read low 1.04 | S. cerevisiae deletion strains, locus YNL248C, strain rpa49, active compounds read low 1.04 | S. cerevisiae deletion strains, locus YNL250W, strain rad50, active compounds read low 0.978 | S. cerevisiae deletion strains, locus YNL271C, strain bni1, active compounds read low 1 | S. cerevisiae deletion strains, locus YNL298W, strain CLA4, active compounds read low 0.971 | S. cerevisiae deletion strains, locus YNL307C, strain MCK1, active compounds read low 0.99 | S. cerevisiae deletion strains, locus YNL322C, strain KRE1 (second series), active compounds read low 1.03 | S. cerevisiae deletion strains, locus YNL322C, strain KRE1, active compounds read low 0.986 | S. cerevisiae deletion strains, locus YNR049C, strain mso1, active compounds read low 1 | S. cerevisiae deletion strains, locus YNR052C, strain pop2, active compounds read low 0.999 | S. cerevisiae deletion strains, locus YOL006C, strain TOP1, active compounds read low 1.1 | S. cerevisiae deletion strains, locus YOL012C, strain htz1 0.917 | S. cerevisiae deletion strains, locus YOL147C, strain pex11, active compounds read low 0.992 | S. cerevisiae deletion strains, locus YOR001W, strain rrp6, active compounds read low 1.01 | S. cerevisiae deletion strains, locus YOR061W, strain CKA2, active compounds read low 0.97 | S. cerevisiae deletion strains, locus YOR069W, strain VPS5, active compounds read low 0.991 | S. cerevisiae deletion strains, locus YOR070C, strain gyp1, active compounds read low 1.01 | S. cerevisiae deletion strains, locus YOR080W, strain dia2, active compounds read low 1 | S. cerevisiae deletion strains, locus YOR083W, strain WHI5, active compounds read low 1.03 | S. cerevisiae deletion strains, locus YOR106W, strain vam3, active compounds read low 1.02 | S. cerevisiae deletion strains, locus YOR136W, strain idh2, active compounds read low 0.967 | S. cerevisiae deletion strains, locus YOR144C, strain elg1, active compounds read low 0.987 | S. cerevisiae deletion strains, locus YOR184W, strain ser1, active compounds read low 0.979 | S. cerevisiae deletion strains, locus YOR231W, strain MKK1, active compounds read low 0.981 | S. cerevisiae deletion strains, locus YOR265W, strain rbl2, active compounds read low 1.01 | S. cerevisiae deletion strains, locus YOR270C, strain vph1, active compounds read low 1.08 | S. cerevisiae deletion strains, locus YOR290C, strain snf2, active compounds read low 1.01 | S. cerevisiae deletion strains, locus YOR316C, strain cot1, active compounds read low 0.984 | S. cerevisiae deletion strains, locus YPL051W, strain arl3, active compounds read low 0.984 | S. cerevisiae deletion strains, locus YPL055C, strain LGE1, active compounds read low 0.959 | S. cerevisiae deletion strains, locus YPL078C, strain atp4, active compounds read low 1.01 | S. cerevisiae deletion strains, locus YPL106C, strain sse1, active compounds read low 1.01 | S. cerevisiae deletion strains, locus YPL240C, strain hsp82, active compounds read low 1 | S. cerevisiae deletion strains, locus YPL241C, strain CIN2, active compounds read low 0.99 | S. cerevisiae deletion strains, locus YPL256C, strain CLN2, active compounds read low 0.985 | S. cerevisiae deletion strains, locus YPR119W, strain clb2, active compounds read low 0.986 | S. cerevisiae deletion strains, locus YPR141C, strain kar3, active compounds read low 0.971 | S. cerevisiae deletion strains, locus YPR163C, strain tif3, active compounds read low 0.995 | S. cerevisiae deletion strains, locus YPR167C, strain met16, active compounds read low 0.991 | S. cerevisiae deletion strains, strain wtn01, active compounds read low 1.02 | S. cerevisiae strains, strain wild type, active compounds read low 0.978
